{"source": "PubChem BioAssay AID933", "about": "(National Center for Advancing Translational Sciences (NCATS), 2007)", "note": "Records with an inconclusive call do not appear. A number with no mark means an inactive call. Calls of active or inactive are those of the source. Calls follow the shape of the dose curve; as a rule, active = well fitted activation curve with a large enough effect in the signal ratio, with a control signal flat; inconclusive = small, poorly fitted or top-dose-only effect, or a change in a side signal; inactive = flat fitted curve, though single readings scatter; the % refers to the signal ratio. Potency is read from the fitted curve at half-maximal effect."}
{"target": "Thyrotropin receptor (Homo sapiens) (UniProt P16473)", "sequence (P16473 whole entry, looked up)": "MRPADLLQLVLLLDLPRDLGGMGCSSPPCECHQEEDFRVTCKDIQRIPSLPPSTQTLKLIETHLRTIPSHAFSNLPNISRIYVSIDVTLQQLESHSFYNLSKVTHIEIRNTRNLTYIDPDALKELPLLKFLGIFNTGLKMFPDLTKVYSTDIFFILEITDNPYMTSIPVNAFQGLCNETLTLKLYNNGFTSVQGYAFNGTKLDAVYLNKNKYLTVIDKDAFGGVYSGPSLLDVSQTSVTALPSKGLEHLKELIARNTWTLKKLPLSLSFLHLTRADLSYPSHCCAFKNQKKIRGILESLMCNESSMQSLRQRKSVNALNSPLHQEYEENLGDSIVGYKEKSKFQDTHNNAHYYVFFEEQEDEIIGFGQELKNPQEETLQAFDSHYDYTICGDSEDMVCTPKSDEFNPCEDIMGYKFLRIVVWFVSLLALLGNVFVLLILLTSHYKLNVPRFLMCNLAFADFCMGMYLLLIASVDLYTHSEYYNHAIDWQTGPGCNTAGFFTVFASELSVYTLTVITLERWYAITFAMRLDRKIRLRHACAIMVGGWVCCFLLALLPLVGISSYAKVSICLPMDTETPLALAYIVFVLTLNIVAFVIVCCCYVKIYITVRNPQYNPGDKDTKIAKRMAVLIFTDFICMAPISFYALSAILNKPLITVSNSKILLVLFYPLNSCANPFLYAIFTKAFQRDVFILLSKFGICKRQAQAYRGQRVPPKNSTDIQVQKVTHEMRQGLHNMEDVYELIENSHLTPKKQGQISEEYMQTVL", "test": "Secondary Concentration-Response Assay for Agonists of the Thyroid Stimulating Hormone Receptor: HTRF Activity Detection; as to activation: % of control where 0% means no effect", "details": "HEK293-TSHR cells, cAMP HTRF ratio, 30 min; series mostly up to 91.7 µM; activation: at the top concentration", "procedure,_shortened": "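cAMP accumulation was detected by antibody-based HTRF, excitation 330 nm, emissions 615 and 660 nm. Compounds acted for 30 min at room temperature on stably TSHR-transfected HEK 293 cells, with phosphodiesterase inhibitor RO 20-1724 (100 uM) in the medium.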", "units": {"activation": "%"}}
{"smiles": "CCC(=O)Nc1ccc(OCc2cc(C3Nc4ccccc4C(=O)N3Cc3ccccc3)ccc2OC)cc1", "note": "(stereo unspecified)", "activation": 28}
{"smiles": "COc1ccc(C(=O)N(Cc2ccccc2)Cc2ccco2)c(O)c1", "Potency": "15.8 µM (active)"}
{"smiles": "COc1ccc(C2Nc3ccccc3C(=O)N2c2ccc(F)cc2)cc1Cn1nnc2ccccc21", "note": "(stereo unspecified)", "activation": 2.13}
{"smiles": "O=C1c2ccccc2NC(c2c(Cl)cccc2Cl)N1Cc1ccccc1", "note": "(stereo unspecified)", "activation": 1.83}
{"smiles": "COc1ccc(C2Nc3ccccc3C(=O)N2Cc2ccccc2)cc1COc1cccc(C(F)(F)F)c1", "note": "(stereo unspecified)", "activation": 6.58}
{"smiles": "CCN(CC)CCN1C(=O)c2ccccc2NC1c1ccc(F)cc1", "note": "(stereo unspecified)", "activation": 0.986}
{"smiles": "COc1ccc(/C=N/n2cncn2)cc1COc1ccc(NC(C)=O)cc1", "activation": 1.15}
{"smiles": "COc1ccc(-c2nc3ccccc3n2Cc2ccccc2)cc1COc1ccc(NC(C)=O)cc1", "activation": 16.2}
{"smiles": "COc1ccc(N2C(=O)c3ccccc3NC23C(=O)N(C)c2ccccc23)cc1", "note": "(stereo unspecified)", "activation": 0.828}
{"smiles": "COc1cc(C2Nc3ccccc3C(=O)N2c2ccccc2)ccc1O", "note": "(stereo unspecified)", "activation": 1.29}
{"smiles": "COc1ccc(C2Nc3ccccc3C(=O)N2Cc2ccccc2Cl)cc1COc1ccc(NC(C)=O)cc1", "note": "(stereo unspecified)", "activation": 10.2}
{"smiles": "COc1ccc2c(c1OC)C(=O)N1c3ccccc3C(=O)N(c3ccccc3)C21", "note": "(stereo unspecified)", "activation": 0.932}
{"smiles": "COc1ccc(C2Nc3ccccc3C(=O)N2c2ccc(C)cc2)cc1Cn1nc(C)c([N+](=O)[O-])c1C", "note": "(stereo unspecified)", "activation": 1.41}
{"smiles": "NC(=O)c1nsc(C(=O)N(CC(=O)NC2CCCC2)Cc2ccc3c(c2)OCO3)c1N", "activation": 0.815}
{"smiles": "COc1ccc(C2NC(=O)c3ccccc3N2)cc1COc1ccc(NC(C)=O)cc1", "note": "(stereo unspecified)", "activation": 21.9}
{"smiles": "COc1ccc(C2Nc3ccccc3C(=O)N2Cc2ccccc2)cc1COc1ccc(Cl)cc1Cl", "note": "(stereo unspecified)", "activation": 1.07}
